Experimental data from the supplement of paper PMC8371130.
Counter-ions that a name gives are not always drawn.

Test system: HL-1
Assay: relative cell viability (CellTiter-Glo) vs DMSO control (% of DMSO control); higher = more viable cells
Procedure, shortened: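 Cell viability was determined from CellTiter-Glo luminescence, expressed relative to vehicle-treated control cells. The cells were HL-1 mouse atrial cardiomyocytes, plated at 1000 cells per well in 384-well plates with compounds at 40, 200, 1000 or 5000 nM in 0.01% DMSO. One day after plating, they underwent 48 h of hypoxia (1% O2) in a hypoxic workstation followed by 24 h of reoxygenation in a normal incubator, or were kept in normoxia for an equal time.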

[1] = oxygen condition: hypoxia 48 h (1% O2) + reoxygenation 24 h, 40 nM
[2] = oxygen condition: hypoxia 48 h (1% O2) + reoxygenation 24 h, 200 nM
[3] = oxygen condition: hypoxia 48 h (1% O2) + reoxygenation 24 h, 1000 nM
[4] = oxygen condition: hypoxia 48 h (1% O2) + reoxygenation 24 h, 5000 nM
[5] = oxygen condition: normoxia 72 h, 40 nM
[6] = oxygen condition: normoxia 72 h, 200 nM
[7] = oxygen condition: normoxia 72 h, 1000 nM
[8] = oxygen condition: normoxia 72 h, 5000 nM

Structure (SMILES) | relative cell viability [1] | relative cell viability [2] | relative cell viability [3] | relative cell viability [4] | relative cell viability [5] | relative cell viability [6] | relative cell viability [7] | relative cell viability [8]
C[C@H](Cc1cc2c(c(C(N)=O)c1)N(CCCO)CC2)NCCOc1ccccc1OCC(F)(F)F [Silodosin] | 106 | 98.3 | 102 | 105 | 102 | 104 | 108 | 104
CCC1=C(C)CN(C(=O)NCCc2ccc(S(=O)(=O)NC(=O)N[C@H]3CC[C@H](C)CC3)cc2)C1=O [Glimepiride] | 93.1 | 96.3 | 95.2 | 106 | 88.9 | 77.4 | 94.7 | 105
N[C@@H]1CCCCN(c2c(F)cc3c(=O)c(C(=O)O)cn(C4CC4)c3c2Cl)C1 [Besifloxacin HCl] | 96.9 | 99.1 | 96.7 | 101 | 101 | 99.5 | 98.6 | 102
CCCCc1oc2ccccc2c1C(=O)c1cc(I)c(OCCN(CC)CC)c(I)c1 [Amiodarone HCl] | 99.8 | 95.4 | 103 | 110 | 102 | 110 | 106 | 116
COc1cc2nccc(Oc3ccc(NC(=O)C4(C(=O)Nc5ccc(F)cc5)CC4)cc3)c2cc1OC | 109 | 112 | 111 | 115 | 112 | 110 | 107 | 120
CCN1CCC[C@H]1CNC(=O)c1cc(S(N)(=O)=O)ccc1OC [Levosulpiride] | 98 | 107 | 105 | 116 | 107 | 108 | 108 | 116
CC(O)(P(=O)(O)O)P(=O)(O)O [Etidronate] | 95.8 | 96.9 | 99.7 | 109 | 95.1 | 96.5 | 95.9 | 105
CCCNC(C)C(=O)Nc1ccccc1C (stereo unspecified) [Prilocaine] | 96.7 | 101 | 105 | 104 | 92.2 | 92.1 | 92.3 | 97.4
CCCSc1nc(N[C@@H]2C[C@H]2c2ccc(F)c(F)c2)c2nnn([C@@H]3C[C@H](OCCO)[C@@H](O)[C@H]3O)c2n1 [Ticagrelor] | 109 | 115 | 108 | 123 | 108 | 108 | 113 | 111
N[C@@H](Cc1ccc(O)c(O)c1)C(=O)O [Levodopa] | 110 | 109 | 107 | 110 | 104 | 101 | 108 | 104
Cc1nc(Nc2ncc(C(=O)Nc3c(C)cccc3Cl)s2)cc(N2CCN(CCO)CC2)n1 [Dasatinib] | 71.8 | 87.1 | 80.2 | 90.2 | 85.9 | 88.5 | 82.1 | 89.2
CC1CC(OC(=O)C(O)c2ccccc2)CC(C)(C)C1 (stereo unspecified) [Cyclandelate] | 104 | 106 | 106 | 118 | 103 | 108 | 110 | 115
CCCN[C@H]1CCc2nc(N)sc2C1 [Pramipexole] | 103 | 103 | 101 | 108 | 98.2 | 98.9 | 107 | 108
CC(C)(C)CC(C)(C)c1ccc(OCCOCC[N+](C)(C)Cc2ccccc2)cc1 [Benzethonium chloride] | 102 | 94.7 | 75.7 | 17.6 | 97.9 | 93.1 | 66.7 | 18
CC(CN(C)C)CN1c2ccccc2CCc2ccccc21 (stereo unspecified) [Trimipramine Maleate] | 103 | 105 | 111 | 111 | 99.2 | 101 | 102 | 94.2
COc1ccc2cccc(CCNC(C)=O)c2c1 [Agomelatine] | 96.1 | 109 | 84.5 | 113 | 94.3 | 90.4 | 132 | 111
COc1cc([C@@H]2c3cc4c(cc3[C@@H](O[C@@H]3O[C@@H]5CO[C@@H](C)O[C@H]5[C@H](O)[C@H]3O)[C@H]3COC(=O)[C@H]23)OCO4)cc(OC)c1O [Etoposide] | 85.7 | 67.1 | 46.6 | 19.1 | 91.3 | 60.8 | 40 | 13.9
COC(=O)[C@@H]1CC2=CC(=O)CC[C@]2(C)[C@@]23O[C@@H]2C[C@@]2(C)[C@@H](CC[C@@]24CCC(=O)O4)[C@H]13 [Eplerenone] | 102 | 103 | 101 | 103 | 107 | 107 | 108 | 104
Nc1nc(F)nc2c1ncn2[C@@H]1O[C@H](CO)[C@@H](O)[C@@H]1O [Fludarabine] | 104 | 101 | 107 | 109 | 101 | 107 | 104 | 83.7
CC(Oc1c(Cl)cccc1Cl)C1=NCCN1 (stereo unspecified) [Lofexidine  HCl] | 99.4 | 101 | 99.6 | 118 | 98.3 | 103 | 89.6 | 108
N#CC[C@H](C1CCCC1)n1cc(-c2ncnc3[nH]ccc23)cn1 [Ruxolitinib] | 95.7 | 98.9 | 104 | 111 | 99.8 | 96.6 | 102 | 104

Structure (SMILES) | relative cell viability [1] | relative cell viability [2] | relative cell viability [3] | relative cell viability [4] | relative cell viability [5] | relative cell viability [6] | relative cell viability [7] | relative cell viability [8]
Nc1nc(Cl)nc2c1ncn2[C@@H]1O[C@H](CO)[C@@H](O)[C@@H]1F [Clofarabine] | 114 | 69.7 | 6.59 | 2.39 | 106 | 62.6 | 3.43 | 1.95
CC[C@H](C)[C@H](N)C1=N[C@H](C(=O)N[C@@H](CC(C)C)C(=O)N[C@H](CCC(=O)[O-])C(=O)N[C@H](C(=O)N[C@H]2CCCCNC(=O)[C@H](CC(N)=O)NC(=O)[C@@H](CC(=O)[O-])NC(=O)[C@H](Cc3cnc[nH]3)NC(=O)[C@@H](Cc3ccccc3)NC(=O)[C@H]([C@@H](C)CC)NC(=O)[C@@H](CCCN)NC2=O)[C@@H](C)CC)CS1.[Zn+2] [Bacitracin zinc] | 95.4 | 107 | 109 | 123 | 105 | 107 | 109 | 117
Cc1cc(N)c2ccccc2[n+]1CCCCCCCCCC[n+]1c(C)cc(N)c2ccccc21 [Dequalinium chloride] | 101 | 104 | 101 | 112 | 93.3 | 107 | 97.3 | 101
Oc1ccc(OC2CCCCO2)cc1 (stereo unspecified) [Deoxyarbutin] | 103 | 104 | 107 | 113 | 103 | 102 | 113 | 109
O=S(=O)(O)CCS [Mesna] | 105 | 102 | 116 | 120 | 112 | 109 | 112 | 123
CN1C(CCl)Nc2cc(Cl)c(S(N)(=O)=O)cc2S1(=O)=O (stereo unspecified) [Methyclothiazide] | 106 | 98.5 | 105 | 110 | 108 | 106 | 109 | 115
CC(=O)Oc1cc2c(s1)CCN(C(C(=O)C1CC1)c1ccccc1F)C2 (stereo unspecified) [Prasugrel] | 115 | 104 | 106 | 110 | 106 | 105 | 122 | 120
OCCN1C[C@H](O)[C@@H](O)[C@H](O)[C@H]1CO [Miglitol] | 104 | 104 | 119 | 108 | 101 | 102 | 106 | 117
O=C1CCc2cc(OCCCCc3nnnn3C3CCCCC3)ccc2N1 [Cilostazol] | 107 | 107 | 111 | 107 | 105 | 108 | 106 | 109
O=C(c1ccc(OCCN2CCCCC2)cc1)c1c(-c2ccc(O)cc2)sc2cc(O)ccc12 [Evista] | 111 | 107 | 106 | 54 | 112 | 107 | 109 | 68.7
CN(C)CCN(Cc1ccccc1)c1ccccn1 [Tripelennamine HCl] | 97.8 | 87.6 | 88 | 103 | 93 | 91.8 | 94.1 | 105
CN1CCCCC1CCN1c2ccccc2Sc2ccc([S+](C)[O-])cc21 (stereo unspecified) [Mesoridazine Besylate] | 108 | 106 | 105 | 113 | 97 | 102 | 117 | 115
CCN(CC)C(=S)SSC(=S)N(CC)CC [Disulfiram] | 12.3 | 8.25 | 4.82 | 4.57 | 19.2 | 11.5 | 6.89 | 3.79
CC[C@@]1(O)C(=O)OCc2c1cc1n(c2=O)Cc2cc3c(CN(C)C)c(O)ccc3nc2-1 [Topotecan HCl] | 58.6 | 37.4 | 19.8 | 9.1 | 52.3 | 30.9 | 15.1 | 6.41
C[C@]12CC[C@@H]3c4ccc(O)cc4CC[C@H]3[C@@H]1C[C@@H](O)[C@@H]2O [Estriol] | 101 | 99.3 | 95.4 | 103 | 105 | 101 | 99.8 | 104
NCCC(O)(P(=O)(O)O)P(=O)(O)O [Pamidronate Disodium] | 98.6 | 106 | 107 | 76.5 | 107 | 99.9 | 108 | 105
CCCCN(CCCC)CCCOC(=O)c1ccc(N)cc1 [Butacaine] | 103 | 101 | 106 | 106 | 103 | 92.7 | 102 | 104
Nc1nc2[nH]cc(CCc3ccc(C(=O)N[C@@H](CCC(=O)O)C(=O)O)cc3)c2c(=O)[nH]1 [Pemetrexed] | 116 | 104 | 85.8 | 74.8 | 104 | 95.5 | 90.8 | 69.6
Cc1cccc(CN2CCN(C(c3ccccc3)c3ccc(Cl)cc3)CC2)c1 (stereo unspecified) [Meclizine 2HCl] | 101 | 108 | 98.5 | 107 | 101 | 109 | 111 | 103
CC(=O)/N=c1/sc(S(N)(=O)=O)nn1C [Methazolamide] | 100 | 109 | 108 | 109 | 110 | 105 | 99.7 | 108
CCCNCC(O)COc1ccccc1C(=O)CCc1ccccc1 (stereo unspecified) [Propafenone] | 97.1 | 105 | 108 | 105 | 107 | 102 | 110 | 103
